# The panel holds about 83,000 compounds, 20% with a hit somewhere; the sample as a whole holds those more often.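 For each line, cells grew in 96-well plates with the test compound present at a single concentration for 48 hours.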 Calls of active or inactive are those of the source. Rule for the calls: active = growth percent below 10; inactive = the rest.
# System: T-47D breast
# Test: NCI-60 one-dose screen, 48 h (100 = growth as untreated, 0 = no growth, -100 = all killed)
# Conditions: 10 µM
row,Compound,growth
1,CCOC(=O)c1[nH]c(C)c(C(=O)O)c1C,109% (inactive)
2,O=C(c1ccccc1)C1CCC1,99.7% (inactive)
3,CCOc1ccc(/C=N/N=C(N)N)cc1OCC,88.4% (inactive)
4,CCCC[P+](c1ccccc1)(c1ccccc1)c1ccccc1,26.5% (inactive)
5,O=C(O)[C@@H]1[C@H]2C[C@H]3c4[nH]c5ccccc5c4CCN3C[C@@H]2CC[C@@H]1O,114% (inactive)
6,O=[N+]([O-])c1ccc(N=Nc2ccc(O)c3ccccc23)cc1,9.85% (active)
7,NC(=S)CN1CCOCC1,114% (inactive)
8,CCCCN(CCCC)CCCO,107% (inactive)
9,CC1(c2ccccc2)NC(=O)NC1=O (stereo unspecified),109% (inactive)
10,Cc1cc(C)c(N)c(S(=O)(=O)O)c1,93.2% (inactive)
11,CN(C)C(C)(C)CC(C)(C)C,104% (inactive)
12,Cc1c(C(=O)O)c(=O)n(-c2ccccc2)n1C,98.8% (inactive)
13,COc1cc2c3cc1Oc1c(OC)c(OC)cc4c1C(Cc1ccc(O)c(c1)Oc1ccc(cc1)CC3N(C)CC2)N(C)CC4 (stereo unspecified),-64.6% (active)
14,COc1cc(C(=O)NC(=S)Nc2ccc3ccccc3c2)cc(OC)c1OC,91.2% (inactive)
15,O=C1C=CC(=O)N1c1ccc(I)cc1Cl,84.1% (inactive)
16,NC(C(=O)O)c1ccc([N+](=O)[O-])cc1 (stereo unspecified),99.3% (inactive)
17,CC1=CC(C)(C)NC(=S)N1c1ccc(S(=O)(=O)O)c2cccc(S(=O)(=O)O)c12,106% (inactive)
18,O=C(/C=C/C(=O)c1ccccc1)c1ccccc1,92.4% (inactive)
19,CCC(O)CC(CC)CO (stereo unspecified),115% (inactive)
20,O=[N+]([O-])c1ccc(Cl)c(S(=O)(=O)O)c1,103% (inactive)
21,O=C1C=CC2=C3c4cc(O)c(O)cc4CC3(O)COC2=C1O (stereo unspecified),113% (inactive)
22,O=C(N/N=C\c1cc(Br)cc(Br)c1O)N/N=C/c1cc(Br)cc(Br)c1O,62.3% (inactive)
23,O=S(=O)(O)C(Nc1ccccc1)c1ccccc1 (stereo unspecified),93.7% (inactive)
24,CCC(=O)Oc1ccc(OC)cc1,101% (inactive)
25,OCc1cccc2ccccc12,103% (inactive)
26,Cc1cc(N2CCC(N3CCCC3)CC2)nc(/N=C(\N)Nc2ccc(Cl)c(Cl)c2)n1,106% (inactive)
27,O=c1[nH]nc(SC2CCCCC2)c(=O)[nH]1,99.6% (inactive)
28,C=CC(=O)OCCCCCCCC,105% (inactive)
29,Cc1cc(=O)cc(C)n1-c1ccccc1,91.7% (inactive)
30,Cc1nc2ccccc2c(C(=O)O)c1O,91.3% (inactive)

# System: BT-549 breast
# Test: as above
# Conditions: 10 µM
row,Compound,growth
1,CCCC[P+](c1ccccc1)(c1ccccc1)c1ccccc1,17.8% (inactive)
2,COC(=O)c1ccc(NC(=O)CCl)cc1,67.9% (inactive)
3,COc1ccccc1NC(=O)c1cc2cc(Br)ccc2cc1O,18.8% (inactive)
4,Cc1c(C(=O)O)c(=O)n(-c2ccccc2)n1C,114% (inactive)
5,COc1cc2c3cc1Oc1c(OC)c(OC)cc4c1C(Cc1ccc(O)c(c1)Oc1ccc(cc1)CC3N(C)CC2)N(C)CC4 (stereo unspecified),32.8% (inactive)
6,COc1ccccc1C1OC2=Nc3cc(C)c(C)cc3NC2C1=O (stereo unspecified),88.6% (inactive)
7,COc1cc(C(N)=O)cc(OC)c1OC,108% (inactive)
8,COc1cc(C(=O)NC(=S)Nc2ccc3ccccc3c2)cc(OC)c1OC,121% (inactive)
9,C=CCNC(=O)c1ccc(OC)cc1,106% (inactive)
10,CSc1[nH]c(=O)ncc1F,94.1% (inactive)
11,CCOC(=O)c1cc(/C=C/c2ccc(Cl)cc2Cl)on1,26.3% (inactive)
12,COc1ccccc1NC(=O)C1=C(C)NC(C)=C(C(=O)Nc2ccccc2OC)C1c1cccc([N+](=O)[O-])c1,73.6% (inactive)

# System: MDA-MB-435 melanoma
# Test: as above
# Conditions: 10 µM
row,Compound,growth
1,CCOC(=O)c1[nH]c(C)c(C(=O)O)c1C,110% (inactive)
2,O=C(c1ccccc1)C1CCC1,112% (inactive)
3,CCOc1ccc(/C=N/N=C(N)N)cc1OCC,99% (inactive)
4,O=C(O)[C@@H]1[C@H]2C[C@H]3c4[nH]c5ccccc5c4CCN3C[C@@H]2CC[C@@H]1O,113% (inactive)
5,O=[N+]([O-])c1ccc(N=Nc2ccc(O)c3ccccc23)cc1,52.7% (inactive)
6,COC(=O)c1ccc(NC(=O)CCl)cc1,73.8% (inactive)
7,NC(=S)CN1CCOCC1,111% (inactive)
8,COc1ccccc1NC(=O)c1cc2cc(Br)ccc2cc1O,10.2% (inactive)
9,CCCCN(CCCC)CCCO,117% (inactive)
10,CC1(c2ccccc2)NC(=O)NC1=O (stereo unspecified),113% (inactive)
11,Cc1cc(C)c(N)c(S(=O)(=O)O)c1,98.9% (inactive)
12,CN(C)C(C)(C)CC(C)(C)C,109% (inactive)
13,Cc1c(C(=O)O)c(=O)n(-c2ccccc2)n1C,107% (inactive)
14,COc1ccccc1C1OC2=Nc3cc(C)c(C)cc3NC2C1=O (stereo unspecified),82.5% (inactive)
15,COc1cc(C(N)=O)cc(OC)c1OC,116% (inactive)
16,NC(C(=O)O)c1ccc([N+](=O)[O-])cc1 (stereo unspecified),111% (inactive)
17,CC1=CC(C)(C)NC(=S)N1c1ccc(S(=O)(=O)O)c2cccc(S(=O)(=O)O)c12,106% (inactive)

row,Compound,growth
1,C=CCNC(=O)c1ccc(OC)cc1,109% (inactive)
2,O=C(/C=C/C(=O)c1ccccc1)c1ccccc1,100% (inactive)
3,CCC(O)CC(CC)CO (stereo unspecified),114% (inactive)
4,CSc1[nH]c(=O)ncc1F,102% (inactive)
5,O=[N+]([O-])c1ccc(Cl)c(S(=O)(=O)O)c1,117% (inactive)
6,CCOC(=O)c1cc(/C=C/c2ccc(Cl)cc2Cl)on1,66.8% (inactive)
7,O=C1C=CC2=C3c4cc(O)c(O)cc4CC3(O)COC2=C1O (stereo unspecified),111% (inactive)
8,O=C(N/N=C\c1cc(Br)cc(Br)c1O)N/N=C/c1cc(Br)cc(Br)c1O,66.9% (inactive)
9,O=S(=O)(O)C(Nc1ccccc1)c1ccccc1 (stereo unspecified),104% (inactive)
10,CCC(=O)Oc1ccc(OC)cc1,106% (inactive)
11,OCc1cccc2ccccc12,116% (inactive)
12,Cc1cc(N2CCC(N3CCCC3)CC2)nc(/N=C(\N)Nc2ccc(Cl)c(Cl)c2)n1,-98.6% (active)
13,O=c1[nH]nc(SC2CCCCC2)c(=O)[nH]1,105% (inactive)
14,C=CC(=O)OCCCCCCCC,106% (inactive)
15,Cc1cc(=O)cc(C)n1-c1ccccc1,110% (inactive)
16,COc1ccccc1NC(=O)C1=C(C)NC(C)=C(C(=O)Nc2ccccc2OC)C1c1cccc([N+](=O)[O-])c1,75.4% (inactive)
17,Cc1nc2ccccc2c(C(=O)O)c1O,112% (inactive)

# — PubChem BioAssay (NCI)
